From PubChem BioAssay
D2 ag-1 = HTS Assay for Allosteric Agonists of the Human D2 Dopamine Receptor: Primary Screen for Agonists; D(2) dopamine receptor (Homo sapiens), P14416; HEK293 T-REx D2 cells, calcium flux agonist mode; activation, % at 2 µM; actives 0.53% (n = 340,000);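 active = activation over 3 SD above normal in the single-dose calcium agonist read, cut at about 30% in these data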
Target sequence (P14416 whole entry, looked up): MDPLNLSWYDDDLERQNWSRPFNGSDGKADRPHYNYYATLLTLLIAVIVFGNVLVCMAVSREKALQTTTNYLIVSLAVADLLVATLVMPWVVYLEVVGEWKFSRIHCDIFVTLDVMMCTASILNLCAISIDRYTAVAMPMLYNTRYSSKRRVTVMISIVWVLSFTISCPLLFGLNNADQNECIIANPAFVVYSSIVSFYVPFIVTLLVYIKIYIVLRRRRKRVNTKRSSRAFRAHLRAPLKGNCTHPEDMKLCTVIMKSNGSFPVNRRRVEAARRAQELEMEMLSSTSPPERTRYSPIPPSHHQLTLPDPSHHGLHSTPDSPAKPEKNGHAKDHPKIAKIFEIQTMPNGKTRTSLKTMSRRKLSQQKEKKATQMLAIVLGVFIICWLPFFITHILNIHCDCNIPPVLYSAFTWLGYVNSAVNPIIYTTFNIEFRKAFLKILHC
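Agonism scored from kinetic calcium signal (1 read/sec, 180 s) following compound pin transfer, after a 10 s baseline. Cells: HEK293 Trex line expressing inducible D2 receptor coupled to calcium, dye-loaded after overnight culture at 30 C.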
D2 antagonist = HTS Assay for Allosteric Antagonists of the Human D2 Dopamine Receptor: Primary Screen for Antagonists; D(2) dopamine receptor (Homo sapiens), P14416; HEK293 TREx D2 cells, calcium flux, dopamine EC80; inhibition, % at 10 µM; actives 2% (n = 340,000); AID 485344, 2010; in the data active = inhibition above about 30%; inactive = below that, where a call was filed
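Overnight-induced (tetracycline, 30 C) HEK293 T-REx cells carrying force-coupled D2 receive a no-wash calcium dye, then compound, then EC80 dopamine at 180 s; signals are read kinetically throughout.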
D2 ag-2 = Beta-Arrestin HTS for Positive Allosteric Modulators of the Human D2 Dopamine Receptor: Agonists; DiscoveRx PathHunter D2 beta-arrestin, luminescence, 90 min; 100% = 57 uM dopamine signal; activation, % (concentration not given with the values); actives 0.084% (n = 360,000); AID 624465, 2012; in the data active = activation above about 40%
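DiscoveRx PathHunter D2 beta-arrestin cells (2,100/well) attached overnight, then compound-stimulated 90 min at 37 C in HBSS/10 mM HEPES/0.1% Tween-20 buffer; beta-galactosidase complementation read by luminescence after 1 h at ambient temperature. Dopamine 57 uM final (EC100) as control.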
D2 PAM-1 = Beta-Arrestin HTS for Positive Allosteric Modulators of the Human D2 Dopamine Receptor: Potentiators. D(2) dopamine receptor (Homo sapiens), P14416. DiscoveRx D2 beta-arrestin cells, luminescence, 90 min; 100% = 57 uM dopamine signal. potentiation, % (test concentration not listed). actives 0.23% (n = 360,000). AID 624464, 2012; in the data active = potentiation above about 50%
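D2 cells co-treated with compound plus 50 nM dopamine (EC20) for 90 min at 37 deg C to detect potentiation. Beta-arrestin recruitment was read as enzyme-fragment luminescence after 1 h at ambient temperature. Full response was set by 57 uM dopamine.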
D2 PAM-2 = HTS Assay for Positive Allosteric Modulators of the Human D2 Dopamine Receptor: Primary Screen for Potentiators; actives 0.34% (n = 340,000); HEK293 T-REx D2, calcium flux, EC20 dopamine potentiation; D(2) dopamine receptor (Homo sapiens), P14416; AID 485347, 2010; potentiation, % at 10 µM;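 active = potentiation over 3 SD above the plate norm, cut at about 30% in these data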
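Tetracycline-induced Hek293 Trex D2 cells, force-coupled to calcium, loaded with no-wash calcium dye. Compound added with 180 s kinetic read for agonism, then EC20 dopamine and a further 180 s read for potentiation.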
Of the large screens only hits and unclear results are named; the others gave an inactive call; ! = a repeat was not active. Compounds with a hit are over-represented: about 2.4% of the library has one in this group of screens.

COc1ccc(C(=O)NCC(c2ccco2)N(C)C)cc1S(=O)(=O)NCc1ccc(Cl)cc1 (stereo not given)	D2 antagonist 77.7
CCN(C(=O)COC(=O)CCc1ccc(OC)cc1)c1c(N)n(Cc2ccccc2)c(=O)[nH]c1=O	D2 antagonist 34
Cc1ccc(Cl)cc1NC(=O)Cn1c(=O)n(Cc2ccccc2)c(=O)c2oc3ccccc3c21	none (no result: D2 antagonist, D2 ag-2, D2 PAM-1)
O=C(COc1ccccc1)NCCc1csc(-c2ccc(Cl)cc2)n1	none (no result: D2 antagonist, D2 ag-2, D2 PAM-1)
COc1cccc2cc(C(C)N(CCCN3CCOCC3)C(=S)Nc3ccc(C)c(C)c3)oc12 (stereo not given)	none
C=CCc1ccccc1OCCNCc1ccccc1	D2 antagonist 69
CN(C)c1ccc(/C=C(\C#N)C(=O)c2ccccc2)cc1	D2 ag-1 163
O=C1C=C(Nc2ccc(Cl)cc2)CC(c2ccc(Cl)cc2)C1 (stereo not given)	D2 antagonist 48
O=C(COc1ccccc1Cl)OCc1cc(=O)n2nc(-c3cccs3)sc2n1	none (no result: D2 antagonist, D2 ag-2, D2 PAM-1)
CC12C(=O)N(c3ccccc3C(=O)O)C(=O)C1C1C=CC2C1 (stereo not given)	D2 antagonist 36.2
c1csc(C2=Nn3c(nnc3-c3ccncc3)SC2)c1	D2 PAM-2 32
Cc1cccc(N=c2c([N+](=O)[O-])nn(-c3ccc(Cl)cc3)n2O)c1	D2 PAM-1 inconclusive
Cc1cc(O)ccc1N/C=C1\CCCC1=O	D2 PAM-1 64
COCCNC(=O)C(c1ccc(C)o1)N(C(=O)C(=O)NC1CCCCC1)c1ccc(F)cc1 (stereo not given)	D2 PAM-2 34.1
CC(C)c1nnc(NC(=O)CCC(=O)Nc2ccc(Cl)cc2)s1	D2 antagonist 41
COc1ccc(CSc2nc(C)[nH]c2[N+](=O)[O-])cc1[N+](=O)[O-]	none
CCC(C)(C)C(=O)Nc1nnc(CCc2ccccc2)s1	D2 antagonist 44
C=CCC(CC=C)(CNC(=O)C(=O)Nc1ccc(C(=O)OCC)cc1)c1ccccc1	none (no result: D2 antagonist, D2 ag-2, D2 PAM-1)
CCCN(CCC)C(=O)Cn1nnc2sc(-c3ccccc3)cc2c1=O	none (no result: D2 ag-1, D2 antagonist, D2 ag-2, D2 PAM-1)
NS(=O)(=O)c1ccc(CCNC(=O)c2ccc3nc(CCc4ccccc4)oc3c2)cc1	none (no result: D2 antagonist, D2 ag-2, D2 PAM-1)
CCOC(=O)c1c(C)oc2ccc(N(C(=O)Oc3ccccc3)S(=O)(=O)c3ccc(CC)cc3)cc12	none (no result: D2 antagonist, D2 ag-2, D2 PAM-1)
COCCCNC(=O)c1c[nH]c2ccc(S(=O)(=O)N3CCc4ccccc43)cc2c1=O	D2 PAM-2 37.9
O=C(Nc1ccc(C(=O)OCc2cc(=O)n3c4c(sc3n2)CCCC4)cc1)c1ccc(Cl)cc1	none (no result: D2 antagonist, D2 ag-2, D2 PAM-1)
Cc1ccc(C(=O)N/N=C\c2cc3c(cc2Br)OCO3)s1	D2 antagonist 65.8
COc1ccccc1NC(=O)C(=O)NCC(c1ccc2c(c1)OCO2)N1CCOCC1 (stereo not given)	none (no result: D2 ag-1, D2 antagonist, D2 ag-2, D2 PAM-1)
NC(=O)COc1ncn(-c2ccccc2)n1	none
COc1cc(-c2nnc(NC(=O)CCS(=O)(=O)c3ccc(F)cc3)o2)cc(OC)c1OC	none
O=C(Nc1cc(Cl)cc(Cl)c1)c1ccc(F)c(S(=O)(=O)N2CCc3ccccc32)c1	none (no result: D2 antagonist, D2 ag-2, D2 PAM-1)
CSCCC(NC(=O)c1ccco1)C(=O)N1CCCCCCC1 (stereo not given)	none
CCCOc1ccc(OCCOCCN2CCc3ccccc3C2)cc1	D2 antagonist 31
Cn1c2ccccc2c(=O)c2c(=O)n(Cc3ccco3)c(-c3ccc(F)cc3)nc21	none
COc1cccc(CC2(CO)CCCN(Cc3ccc4c(c3)OCCO4)C2)c1 (stereo not given)	D2 antagonist 56
O=C(N/C(=C/c1ccc(Br)cc1)C(=O)N1CCOCC1)c1ccc(Br)o1	D2 PAM-2 86
CC(C)(C)OC(=O)N1CCC[C@H]1C(=O)Nc1ccc(C#N)cc1	D2 antagonist 63
O=C(CCN1CCN(C(=O)c2ccco2)CC1)Nc1ccc(F)cc1	D2 ag-1 33.5
Cc1ccc(CCNC(=O)C2CC(=O)N(C3CCCCC3)C2)cc1 (stereo not given)	none
COc1ccccc1NCC(O)COc1ccc(C(C)(C)C)cc1 (stereo not given)	none
CCOc1ccc(C(=O)Nc2c3c(nn2C(C)(C)C)CSC3)cc1OCC	D2 antagonist 30.1
O=C(N[C@H]1CC1c1ccccc1)c1ccc([N+](=O)[O-])cc1 (stereo not given in full)	D2 antagonist 32.9
O=C(NC(=S)Nc1ccc(Cl)c(C(=O)O)c1)c1cccc(COc2ccccc2)c1	none
COc1cccc(CN2CCc3ccc(NC(=O)CCc4ccc(C)cc4)cc3C2)c1O	D2 antagonist 31
CCOC(=O)c1c(C)oc2nc(C)nc(NCc3ccc(OC)cc3OC)c12	none (no result: D2 antagonist, D2 ag-2, D2 PAM-1)
CCOc1ccc2nc(NC(=O)Nc3ccccc3)sc2c1	D2 antagonist 32
Cc1cc(C)nc(N/N=C/c2ccccc2)n1	D2 antagonist 44
CCOC(=O)c1cc(-c2ccccc2)n(CC(=O)Nc2ccc(OC)cc2OC)c1C	none (no result: D2 antagonist, D2 ag-2, D2 PAM-1)
N#Cc1nc(COc2ccccc2Cl)oc1NCc1cccnc1	D2 antagonist 40
CCCC12CN3CCN(CC(C3)/C1=N\NC(=O)c1ccc(F)cc1)C2	none
CC(OC(=O)c1ccc([N+](=O)[O-])o1)C(=O)Nc1nc(-c2ccc(F)c(F)c2)cs1 (stereo not given)	D2 PAM-1 66
Cc1ccccc1S(=O)Cc1ccc(C(=O)NC2CCN(Cc3ccccc3)CC2)o1 (stereo not given)	D2 antagonist 44
Cc1sc2ncn(CC(=O)NCc3ccccn3)c(=O)c2c1S(=O)(=O)N1CCOCC1	D2 PAM-2 48.8
O=C(CCCSc1nnc(Nc2ccccc2F)s1)N1CCOCC1	D2 antagonist 39
Cc1ccc(SCCOCCN2CCc3ccccc3C2)cc1	D2 antagonist 75
O=C(N/N=C/c1cccc(O)c1)N/N=C/c1cccc(O)c1	none
CCS(=O)(=O)N1CCCC(C(=O)NC2CCCCC2C)C1 (stereo not given)	none
CCn1c(Cc2ccccc2)nnc1SCC(=O)Nc1ccc(N2CCOCC2)c(Cl)c1	D2 antagonist 39.2
c1cc2c3c(cccc3c1)NC(c1ccc3c(c1)OCO3)N2	D2 ag-2 44.4
Nc1c(N(CCC2=CCCCC2)C(=O)CCCOc2ccccc2)c(=O)[nH]c(=O)n1Cc1ccccc1	D2 antagonist 33
CCN(Cc1ccccc1)C(=O)CN1C(=O)COc2ccc(S(=O)(=O)N(CC)CC)cc21	none (no result: D2 antagonist, D2 ag-2, D2 PAM-1)
CCN(CC(O)CON=C1c2ccccc2-c2ccccc21)S(=O)(=O)c1ccc(C)cc1 (stereo not given)	D2 antagonist 34.1
COc1cc(C(O)P(=O)(OCC(C)C)OCC(C)C)cc(OC)c1OC (stereo not given)	none
CCC(=O)N(CCC1(C(C)C)CCOC(C)(C)C1)Cc1ccco1 (stereo not given)	none
Cc1ccc(-n2c(Cc3ccccc3)nnc2SCc2nc(-c3cccs3)no2)cc1C	none (no result: D2 antagonist, D2 ag-2, D2 PAM-1)
